Results on 36 compounds are retold here after PubChem BioAssay (NCATS).

Structures are written as SMILES. Inconclusive results are not listed. A call without a number means that no potency is given here. Active and inactive are the calls of the source. The call rests on the fitted dose curve; in most records, active means well fitted curve in the direction sought with a large enough effect; inconclusive means small, poorly fitted or top-dose-only effect, or another doubt; inactive means no such curve, though single readings can be large; an effect the other way counts as inactive or inconclusive.
Potency means the concentration at half of the fitted maximal effect.

One assay is described as follows: qHTS of pediatric cancer cell lines to identify multiple opportunities for drug repurposing: Primary screen for U-2 OS cells (AID 1347096). Further: nearly all actives have a fitted effect of over 50% in size. As to conditions: U-2 OS viability, CellTiter-Glo luminescence, 48 h; series mostly up to 46 µM. The procedure, abridged:
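Cells (500-1,000/well) in growth media were settled 5 h at 37 degrees C, then given compounds for 48 h. Viability was read as CellTiter-Glo luminescence. Primary runs used MIPE at 11 points (0.78 nM-46 µM) and NPC at 8 points (0.59 nM-46 µM); follow-ups used 11 points.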
Take `CCCCCCCCCCCCCCC[C@H](O)[C@@H](N)CO`: the Potency result was “inactive”.
`Cc1c(-c2ccccc2)oc2c(C(=O)OCCN3CCCCC3)cccc2c1=O`: the Potency result is “inactive”.
Take `CCN1CCN(C(=O)N[C@@H](C(=O)N[C@@H]2C(=O)N3C(C(=O)O)=C(CSc4nnnn4C)CS[C@H]23)c2ccc(O)cc2)C(=O)C1=O`: the Potency entry was “inactive”.
Same read-out and setting: the same measure for `COc1ccc(C(=O)c2ccccc2)c(O)c1`: “inactive”; for `CC(C)[N+](C)(C)CC(O)COc1cccc2ccccc12` (configuration not stated): “inactive”.
On the same count and under the same terms, as for `OCCOCCN1CCN(C2=Nc3ccccc3Sc3ccccc32)CC1`, the entry is “inactive”; as for `CCCCCCCCOc1ccc(C(=O)c2ccccc2)c(O)c1`, “inactive”; as for `O=C1C(CCS(=O)c2ccccc2)C(=O)N(c2ccccc2)N1c1ccccc1` (configuration not stated), “inactive”.
Still for that read-out and setting: as for `CN1CCC[C@@H]1CCO[C@](C)(c1ccccc1)c1ccc(Cl)cc1`, the entry is “inactive”; as for `O=C1OC(CN2CCOCC2)CN1/N=C/c1ccc([N+](=O)[O-])o1` (configuration not stated), “inactive”; as for `CCCCN=C(N)N=C(N)N`, “inactive”.
As for `CC1CCc2c(N3CCC(O)CC3)c(F)cc3c(=O)c(C(=O)O)cn1c23` (configuration not stated), the Potency entry is “inactive”.
On the same count and under the same terms, as for `Cc1ncc(CO)c(C=O)c1O`, the entry is “inactive”.
On the same count and under the same terms, as for `COc1ccc2c(c1)c1c3n2CCN(C)C3=NCC1`, the entry is “inactive”; as for `O=C(Nc1cccc(C2=NCCN2)c1)Nc1cccc(C2=NCCN2)c1`, “inactive”; as for `O=C(NC1CCN(CCc2c[nH]c3ccccc23)CC1)c1ccccc1`, “inactive”.
In the case of `CCCCCCCCCCCCCCCC(=O)O`, the Potency result is “inactive”.
Same read-out and setting: the same measure for `CC(C)n1c(/C=C/[C@@H](O)C[C@@H](O)CC(=O)O)c(-c2ccc(F)cc2)c2ccccc21`: 6.68 µM (active); for `Cc1cc(CC(=O)O)c(C)n1-c1ccc(Cl)cc1`: “inactive”.
Turning to `CC(=O)Nc1ncc([N+](=O)[O-])s1`, the Potency result was “inactive”.
Same read-out and setting: as for `NS(=O)(=O)c1cc2c(cc1Cl)NC(CC1CCCC1)NS2(=O)=O` (configuration not stated), the entry is “inactive”; as for `Cc1cccc(C)c1NC(=O)c1ccccc1C(=O)O`, “inactive”.
Still for that read-out and setting: the same measure for `CN1CCN(c2cc3c(cc2F)c(=O)c(C(=O)O)cn3-c2ccc(F)cc2)CC1`: “inactive”; for `C/C=C/C=N/NC(=O)c1ccncc1`: “inactive”; for `CC(C)CCCC(C)N` (configuration not stated): “inactive”.
On the same count and under the same terms, as for `COC(=O)C(c1ccccc1Cl)N1CCc2sccc2C1` (configuration not stated), the entry is “inactive”; as for `CCOc1ccccc1C(N)=O`, “inactive”; as for `C[N+]1(CC2COC(c3ccccc3)(C3CCCCC3)O2)CCCCC1` (configuration not stated), “inactive”.
In the case of `CC(=O)OCC(=O)[C@H]1CC[C@H]2[C@@H]3CCC4=CC(=O)CC[C@]4(C)[C@H]3CC[C@]12C`, the Potency entry is “inactive”.
The same measure, in the same setting: the same measure for `CCN1/C(=C/C=C/c2sc3ccccc3[n+]2CC)Sc2ccccc21`: 9.2 µM (active); for `CCC1NC(=O)c2cc(S(N)(=O)=O)c(Cl)cc2N1` (configuration not stated): “inactive”; for `CN(CCCN1c2ccccc2CCc2ccccc21)CC(=O)c1ccc(Cl)cc1`: “inactive”.
Consider `CC(=O)O[C@]1(C(C)=O)CC[C@H]2[C@@H]3C=C(Cl)C4=CC(=O)CC[C@]4(C)[C@H]3CC[C@@]21C`, for which the Potency entry is “inactive”.
Same read-out and setting: the same measure for `CCCN(CCC)S(=O)(=O)c1ccc(C(=O)O)cc1`: “inactive”.
Still for that read-out and setting: as for `CCOc1cc(OCC)c(C(=O)CCC(=O)O)cc1OCC`, the entry is “inactive”.
For the compound `O=C(O)Cc1csc(-c2ccc(Cl)cc2)n1`, the Potency entry is “inactive”.

A further assay in a line: qHTS of pediatric cancer cell lines to identify multiple opportunities for drug repurposing: Primary screen for Saos-2 cells (AID 1347097). Further: nearly all actives have a fitted effect of over 40% in size. The following applies: Saos-2 viability, CellTiter-Glo ATP luminescence, 48 h; series mostly up to 46 µM. The procedure, abridged: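 500-1,000 cells/well; 5 h pre-incubation 37 °C/5% CO2; compound pinned; 48 h; CellTiter-Glo, 15 min RT; luminescence. MIPE 11-pt from 0.78 nM, NPC 8-pt from 0.59 nM final. Bortezomib 2.3 µM final as positive control.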
Regarding `CCCCCCCCCCCCCCC[C@H](O)[C@@H](N)CO`, the Potency entry is “inactive”.
For `Cc1c(-c2ccccc2)oc2c(C(=O)OCCN3CCCCC3)cccc2c1=O`, the Potency entry was “inactive”.
For the compound `CCN1CCN(C(=O)N[C@@H](C(=O)N[C@@H]2C(=O)N3C(C(=O)O)=C(CSc4nnnn4C)CS[C@H]23)c2ccc(O)cc2)C(=O)C1=O`, the Potency result was “inactive”.
The same measure, in the same setting: as for `COc1ccc(C(=O)c2ccccc2)c(O)c1`, the entry is “inactive”; as for `CC(C)[N+](C)(C)CC(O)COc1cccc2ccccc12` (configuration not stated), “inactive”.
As to `OCCOCCN1CCN(C2=Nc3ccccc3Sc3ccccc32)CC1`, the Potency result was “inactive”.
On the same count and under the same terms, the same measure for `CCCCCCCCOc1ccc(C(=O)c2ccccc2)c(O)c1`: “inactive”; for `O=C1C(CCS(=O)c2ccccc2)C(=O)N(c2ccccc2)N1c1ccccc1` (configuration not stated): “inactive”; for `CN1CCC[C@@H]1CCO[C@](C)(c1ccccc1)c1ccc(Cl)cc1`: 21.1 µM (active).
As for `O=C1OC(CN2CCOCC2)CN1/N=C/c1ccc([N+](=O)[O-])o1` (configuration not stated), the Potency entry is “inactive”.
On the same count and under the same terms, the same measure for `CCCCN=C(N)N=C(N)N`: “inactive”; for `CC1CCc2c(N3CCC(O)CC3)c(F)cc3c(=O)c(C(=O)O)cn1c23` (configuration not stated): “inactive”; for `Cc1ncc(CO)c(C=O)c1O`: “inactive”.
As for `COc1ccc2c(c1)c1c3n2CCN(C)C3=NCC1`, the Potency entry was “inactive”.
Regarding `O=C(Nc1cccc(C2=NCCN2)c1)Nc1cccc(C2=NCCN2)c1`, the Potency entry was “inactive”.
In the case of `O=C(NC1CCN(CCc2c[nH]c3ccccc23)CC1)c1ccccc1`, the Potency entry was “inactive”.
On the same count and under the same terms, as for `CCCCCCCCCCCCCCCC(=O)O`, the entry is “inactive”; as for `CC(C)n1c(/C=C/[C@@H](O)C[C@@H](O)CC(=O)O)c(-c2ccc(F)cc2)c2ccccc21`, 1.5 µM (active); as for `Cc1cc(CC(=O)O)c(C)n1-c1ccc(Cl)cc1`, “inactive”.
With `CC(=O)Nc1ncc([N+](=O)[O-])s1`, the Potency entry was “inactive”.
The same measure, in the same setting: the same measure for `NS(=O)(=O)c1cc2c(cc1Cl)NC(CC1CCCC1)NS2(=O)=O` (configuration not stated): “inactive”.
With `Cc1cccc(C)c1NC(=O)c1ccccc1C(=O)O`, the Potency entry was “inactive”.
The same measure, in the same setting: as for `CN1CCN(c2cc3c(cc2F)c(=O)c(C(=O)O)cn3-c2ccc(F)cc2)CC1`, the entry is “inactive”; as for `C/C=C/C=N/NC(=O)c1ccncc1`, “inactive”.
The same measure, in the same setting: as for `CC(C)CCCC(C)N` (configuration not stated), the entry is “inactive”; as for `COC(=O)C(c1ccccc1Cl)N1CCc2sccc2C1` (configuration not stated), “inactive”; as for `CCOc1ccccc1C(N)=O`, “inactive”.
Turning to `C[N+]1(CC2COC(c3ccccc3)(C3CCCCC3)O2)CCCCC1` (configuration not stated), the Potency entry was “inactive”.
In the case of `CC(=O)OCC(=O)[C@H]1CC[C@H]2[C@@H]3CCC4=CC(=O)CC[C@]4(C)[C@H]3CC[C@]12C`, the Potency entry was “inactive”.
As to `CCN1/C(=C/C=C/c2sc3ccccc3[n+]2CC)Sc2ccccc21`, the Potency is 0.92 µM (active).
Same read-out and setting: the same measure for `CCC1NC(=O)c2cc(S(N)(=O)=O)c(Cl)cc2N1` (configuration not stated): “inactive”.
Turning to `CN(CCCN1c2ccccc2CCc2ccccc21)CC(=O)c1ccc(Cl)cc1`, the Potency result was “inactive”.
As for `CC(=O)O[C@]1(C(C)=O)CC[C@H]2[C@@H]3C=C(Cl)C4=CC(=O)CC[C@]4(C)[C@H]3CC[C@@]21C`, the Potency entry is “inactive”.
The same measure, in the same setting: as for `CCCN(CCC)S(=O)(=O)c1ccc(C(=O)O)cc1`, the entry is “inactive”; as for `CCOc1cc(OCC)c(C(=O)CCC(=O)O)cc1OCC`, “inactive”; as for `O=C(O)Cc1csc(-c2ccc(Cl)cc2)n1`, “inactive”.
